Assay outcomes (PubChem)
HTT cytoprotect – qHTS Multiplex Assay to Identify Dual Action Probes in a Cell Model of Huntington: Cytoprotection (ATP). PC12 HTT-Q103 induced, cytoprotection, ATP luminescence, 40 h. Potency, µM (series often up to 56.4 µM), inactives show cytoprotection (ATP increase), hits mostly activators. actives 0.14% (n = 230,000); also: % of control where 0% means no effect; nearly all actives have a fitted effect of over 45% in size
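Compounds added alongside 100 nM tebufenozide, which induces toxic Q103 huntingtin exon 1-GFP in stable PC12 cells; surviving cells quantified by luminescent ATP measurement. Medium: phenol red-free DMEM, 5% equine and 5% calf serum.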
HTT aggregate – qHTS Multiplex Assay to Identify Dual Action Probes in a Cell Model of Huntington: Aggregate Formation (GFP). PC12 HttQ103-GFP aggregates, Acumen cytometry, 40 h. Potency, µM (titrated, usually from 46.1 µM), inactives show at the highest dose activity change, negative = inhibition, actives largely listed as inhibitors. actives 1.1% (n = 220,000). AID 1688, 2009; also: % is scaled to controls: 0 for no effect and ±100 for the full control effect; nearly all actives have a fitted effect of over 60% in size
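Aggregates are detected as GFP objects 1–25 µm with signal 6 STDEV over background in lysates of induced PC12 cells. These carry Huntingtin exon 1 with 103 glutamines fused to GFP under an ecdysone promoter; compounds titrated.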
ERK EGF block – qHTS Assay for Inhibitors of the ERK Signaling Pathway using a Homogeneous Screening Assay; Stimulation with EGF | HEK293-V1b, EGF-stimulated phospho-ERK AlphaScreen | Potency, µM (top dose mostly 11.5 µM), for inactives: at the top dose activity change, negative = inhibition, most hits filed as inhibitors | actives 0.41% (n = 130,000);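 also: plate controls were stimulated vehicle wells for no effect and unstimulated vehicle basal for full effect; nearly all actives have a fitted effect of over 55% in size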
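HEK293 cells stably expressing V1b receptor, serum-reduced (1% FBS) overnight, pretreated 30 min with compound, then stimulated 5 min with 25 nM EGF; phospho-ERK detected by AlphaScreen SureFire. AC50 from Hill fits, normalized to DMSO and EGF.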
* = called active by the depositor; ? = inconclusive; nt = no result given; [ ] = another dose, or the depositor's remark. Only some compounds are listed: those with a hit (about 1.4% of all), similar ones and a draw of the others. Calls follow the shape of the dose curve; as a rule, active = well fitted curve in the direction sought with a large enough effect; inconclusive = small, poorly fitted or top-dose-only effect, or another doubt; inactive = no such curve, though single readings can be large; an effect the other way counts as inactive or inconclusive. Potency is read from the fitted curve at half-maximal effect.

SMILES | HTT cytoprotect | HTT aggregate | ERK EGF block
C=C(C)C1CC[C@]2(CO)CC[C@@]3(C)[C@H](CCC4[C@@]5(C)CCC(O)C(C)(C)C5CC[C@@]43C)C12 (some centres not stated) | nt | nt | 9%
COc1cccc(/C=N/NC(=O)c2c(C)nc3ccc(Br)cn23)c1O | -155% | 2.2µM* | -16%
COCCn1c(=NC(=O)c2ccc(S(=O)(=O)N3CCc4ccccc4C3)cc2)sc2cc(S(N)(=O)=O)ccc21 | nt | 19% | 16%
CS(=O)(=O)Nc1cccc(-c2nccc(-n3ccnc3)n2)c1 | -6% | nt | 21%
O=c1cc(CN2CCN(c3ccccc3)CC2)c2cc(O)c(-c3ccccc3)cc2o1 | -41% | 8% | nt
OCCSCc1ccccc1 | -12%[10 µM] | nt | nt
COc1ccc2c3c1O[C@H]1C[C@H](O)C=C[C@@]31CCN(C)C2 | ? | nt | -7%
CC(=O)N/C(=C/c1ccc2c(c1)OCO2)C(=O)NCC(=O)O | nt | 3.2µM* | 3%
CC(=O)NC(=S)Nc1ccc([N+](=O)[O-])cc1C | 11µM* | ? | -10%
Cc1cc2c(cc1Cl)C(c1ccc3c(c1)OCO3)CC(=O)O2 (configuration not stated) | -17% | nt | nt
COc1cc(/C=N/NC(=O)c2cccnc2)ccc1OC(=O)c1ccc2c(c1)OCO2 | 2% | 11% | nt
CCOC(=O)c1ccc(NC(=S)N2CCN(CCNC3=CC(=O)CC(C)(C)C3)CC2)cc1 | -4% | 5% | 2%
CCCCCn1ccc(=O)c2c(C(F)(F)F)nccc21 | 22%[10 µM] | 11µM* | 2%
COC(=O)c1nn(-c2ccc(OC)cc2)c(=O)cc1O | -52%[10 µM] | 8% | -8%
COc1ccccc1CN1CCC2(CC1)CCN(S(=O)(=O)c1ccccc1)CC2 | -54% | nt | 10%
NS(=O)(=O)c1ccc(N/N=C/c2ccc3c(c2)OCO3)c([N+](=O)[O-])c1 | 0%[10 µM] | -1% | -2%
CN(C)c1ccc(-c2cncnc2-n2ccnc2)cc1 | -35% | nt | nt
Cc1nn(CC(=O)N/N=C/c2cccs2)c(C)c1[N+](=O)[O-] | -14%[10 µM] | -6%[9.22 µM] | -18%[57.5 µM]
O=C(NNc1ccccc1Br)C(=O)n1ccc2ccccc21 | 3.5µM* | 2% | -1%
CC(=O)N(Cc1ccc(F)cc1)C1=C(NCc2ccccc2)C(=O)c2ccccc2C1=O | -98% | 8.9µM* | nt
COc1cccc(Cn2c(=O)c(-c3cccs3)nc3cnc(N(C)C)nc32)c1 | -94% | nt | nt
CCCCNc1cc(C)nc(NCc2ccccc2)n1 | -75% | 10µM* | nt
O=C(Nc1cccn2ncnc12)C(F)(F)F | -18%[10 µM] | -3% | 6%
OCCCNc1cc(-c2ccnc(Nc3cccc(Cl)c3)n2)ccn1 | -5%[10 µM] | 0.71µM* | ?
CCC(C)(C)C1CCc2[nH]nc(C(=O)NN)c2C1 (configuration not stated) | 3%[10 µM] | 2%[9.22 µM] | -4%[57.5 µM]
SMILES | HTT cytoprotect | HTT aggregate | ERK EGF block
Cc1nn(Cc2ccc(C(=O)Nc3nc4c(C)cccc4s3)o2)c(C)c1Br | -13% | 18µM* | nt
COc1ccc(-c2cn[nH]c2-c2ccc(OCc3ccccc3)cc2O)cc1 | 10%[10 µM] | -34%[9.22 µM] | 22µM*
CCCN(Cc1ccccc1)C(=S)Nc1cccc(C(F)(F)F)c1 | 11%[10 µM] | 5% | 5%
CCOC(=O)Cc1nnc2c(Nc3ccc(Cl)cc3)nc3nonc3n12 | 7%[10 µM] | 18µM* | nt
CCOC(=O)CC1=NN(c2ccccc2)C(=O)/C1=C\c1ccc(N(C)C)cc1 | -23%[10 µM] | 0% | 25µM*
CC1=NN(c2ccccc2)C(=O)/C1=C\C=C1\N(C)c2ccccc2C1(C)C | nt | ? | 16µM*
COc1cccc(Cn2c(=O)cnc3cnc(OC)nc32)c1 | -7% | nt | nt
COC(=O)c1ccc2c(c1)C(C)(C)C(/C=C/c1ccccc1O)=[N+]2C | -110% | 3.5µM* | nt
Cc1nc2ccccc2n1/N=C/c1ccc([N+](=O)[O-])s1 | 2%[10 µM] | 5µM* | -2%
O=C(O)CCN1Cc2ccccc2C1=O | 23%[10 µM] | -4% | nt
COc1cc(NS(=O)(=O)c2ccc(C)cc2)c2ncccc2c1 | -11%[10 µM] | -27% | 2%
O=C(Oc1ccc(Nc2ncnc3ccccc23)cc1)c1cccnc1 | -44% | -8% | 28µM*
CCN(CC)CCCC(C)n1c(-c2ccccc2)nc2c(NC3CCCCC3)nc(C)nc21 (configuration not stated) | -23% | nt | 5%
COC(=O)[C@@]1(Cc2ccc(OC)cc2)[C@H]2c3cc(C(=O)N(C)C)n(Cc4ccc(C)c(F)c4F)c3C[C@H]2CN1C(=O)c1ccccc1 | ? | nt | -3%
CCCCCCc1cc2cc(-c3nnc(-c4ccccc4OC)o3)c(=O)oc2cc1O | -15% | ? | nt
COc1cccc(-c2nnc3sc(C4CCCCC4)nn23)c1 | ? | 2µM* | nt
Cc1ccc(CNC(=O)c2cc3c(-c4ccc(Cl)cc4)nn(C)c3s2)o1 | -24% | 8.9µM* | nt
Cc1ccc2cccc(Oc3ccc([N+](=O)[O-])cc3[N+](=O)[O-])c2n1 | nt | -2% | 5%
S=c1nc[nH]c2c1ncn2Cc1ccco1 | 2%[10 µM] | nt | nt
O=C(c1cc(-c2cccs2)nc2ccccc12)N1CCN(S(=O)(=O)c2cccc(F)c2)CC1 | 0% | 0.63µM* | nt
COc1cc2c(C(=O)N3CCN(Cc4ccc5c(c4)OCO5)CC3)cn(C)c(=O)c2cc1OC | 2%[10 µM] | -3% | nt
CC1=C(/C=C/C(C)=C/C=C/C(C)=C/C=O)C(C)(C)CCC1 | -81% | nt | nt
Cc1ccc(CNC(=O)c2ccc(N3CCCC3=O)cc2)cc1 | 10% | 21% | nt
CN(C)Cc1ccc(O)c(CN(C)C)n1 | -4%[10 µM] | nt | nt
COCC(=O)C(C(=O)OC)[C@H](CCc1ccccc1)NC(=O)OC (some centres not stated) | 19% | nt | -12%
SMILES | HTT cytoprotect | HTT aggregate | ERK EGF block
O=C(CCn1cnc2ccccc21)N/N=C/c1ccc(O)cc1 | 12%[10 µM] | 10% | 4%
CCOc1ccc(S(=O)(=O)Nc2ccccc2C(=O)Nc2ccccc2N2CCOCC2)cc1 | -9%[10 µM] | 12% | nt
Nc1c2ccccc2nc2c(O)cccc12 | ? | nt | 7%[25.7 µM]
Cc1ccc(OCCNS(=O)(=O)c2ccc(N3CCCC3=O)cc2)cc1C | -16% | ? | nt
CCOC(=O)c1c(C)[nH]sc1=S | -13% | 12% | nt
CCN(CC)C(=O)c1cccnc1 | 29% | -3% | nt
O=C(CSc1nnc2ncccn12)N1CCCCCC1 | -14% | 0.56µM* | nt
COc1cccc(/C=N/NC(=O)Cn2nc(C)c([N+](=O)[O-])c2C)c1O | 22%[10 µM] | 2.8µM* | nt
COc1ccc2[nH]cc(CCO)c2c1 | -10% | nt | nt
COc1ccc(-n2c(C)c(C(C)=O)c3cc(O)ccc32)cc1 | -10%[10 µM] | 0.32µM* | nt
